Molecules are shown by their SMILES. Hit rate of the full screen: of about 2,300 compounds, about 1,000 (43%) were called active. The rule behind the calls is not given here. So high a share suggests a set chosen from earlier hits. The list shows a part of the results. Results with a measured potency or affinity are listed apart.

A short description of this assay: modified counter assay using GFP fluorescence, PhoP regulon inhibitor project, dose response (AID 1985). The settings on record: S. Typhi, 4 h; series mostly up to 150 µM.
Turning to `Cc1cc[n+](CC(=O)c2ccc(NC(=O)c3ccccc3)cc2)cc1`, the compound was called inactive.

Turning to `COc1cccc(N2CCN(C(=S)NCc3ccco3)CC2)c1`, the result was inactive.

On to `COc1ccc(OC)c(-c2cc(C(=O)Nc3ccc(F)cc3F)no2)c1`, for which the compound was classed as inactive.

For `N#Cc1nc(COc2ccc(Br)cc2)oc1NCCCn1ccnc1`, the result was inactive.

As to `COc1ccc2nc(N(CCN(C)C)C(=O)/C=C/c3cccs3)sc2c1`, the outcome was inactive.

As for `CN(C)CCN(C(=O)C1=COCCO1)c1nc2ccc(Cl)cc2s1`, the call was inactive.

As for `Cc1cc(C)c2sc(N(CCCN(C)C)C(=O)COc3ccc(Cl)cc3)nc2c1`, the compound was called inactive.

For the compound `Cc1cccc(CSCCNC(=O)COc2ccc(Cl)cc2)c1`, the call was inactive.

For `COc1ccccc1C1CN(c2ccc(F)cc2F)N=C1c1cccs1` (configuration not stated), the compound was classed as inactive.

As for `Cc1ccc(S(=O)(=O)N2CCOCC2)cc1NC(=O)CSc1nc(N)cc(=O)[nH]1`, the call was inactive.

In the case of `C=CCN1C(=O)C(O)(CC(=O)c2c(C)n[nH]c2C)c2cc(Br)ccc21` (configuration not stated), the compound was classed as inactive.

With `Cc1nc(N=Nc2ccc(O)cc2)n[nH]1`, the compound was classed as inactive.

In the case of `Cc1cc(C)nc(/N=C(\N)Nc2ccc(SC(F)F)cc2)n1`, the result was inactive.

On to `O=C(Cn1cc(/C=C\[N+](=O)[O-])c2ccccc21)Nc1ccccc1`, for which the result was inactive.

`CC(C)(C)n1nc2c(c1NC(=O)Cc1cccs1)CSC2`: the compound was called inactive.

In the case of `CC1(NC(=O)NCCCCCCNC(=O)NC2(C)CCS(=O)(=O)C2)CCS(=O)(=O)C1` (configuration not stated), the call was inactive.

Consider `O=C(Nc1ccc2[nH]c(=S)sc2c1)Nc1ccccc1F`, for which the outcome was inactive.

In the case of `Nc1ncnc2nc(SCC(=O)Nc3cccc(C(F)(F)F)c3)[nH]c12`, the call was inactive.

In the case of `Clc1ccc(Cn2cccc2C2=NCCO2)cc1`, the outcome was inactive.

On to `c1cnc2nc(-c3ccc4c(c3)OCO4)cn2c1`, for which the outcome was inactive.

Take `CN1CCN(c2nc(Nc3ccc(F)cc3)nc(Nc3ccc(F)cc3)n2)CC1`: the outcome was inactive.

For the compound `COc1ccc(S(=O)(=O)N[C@H](C(=O)N2CC[C@@]3(O)CCCC[C@H]3C2)c2ccccc2)cc1`, the compound was called inactive.

Turning to `CCN(CC)CCOC(=O)c1cc(Cl)c(N)cc1OC`, the compound was called inactive.

Turning to `O=C(/C=C/c1ccc(O)cc1)c1ccccc1`, the outcome was inactive.

For `CCc1c(C)n([O-])c2c([n+]1=O)CCCCC2`, the compound was classed as inactive.

As for `COc1ccc(N(CC(=O)N2c3ccccc3CC2C)S(=O)(=O)c2c(C)noc2C)cc1` (configuration not stated), the call was inactive.

Consider `N#Cc1c(/N=C/c2cccs2)sc2c1CCCCC2`, for which the outcome was inactive.

As for `Cc1cc(C)cc(CSc2nnc(C)c(=O)[nH]2)c1`, the call was inactive.

As to `COc1cccc(CNC(=O)C2CCN(S(=O)(=O)c3ccc(C)cc3)CC2)c1`, the outcome was inactive.

As for `CC(=O)NC(c1ccc(Cl)cc1Cl)c1ccc2cccnc2c1O` (configuration not stated), the compound was classed as inactive.

Consider `Cc1ccc(Cn2c(=N)c(C(=O)NCCN3CCOCC3)cc3c(=O)n4ccccc4nc32)cc1`, for which the compound was called inactive.

For the compound `COc1cc2[nH]c(=O)n(Cc3ccc(C(=O)N4CCC(N5CCCCC5)CC4)cc3)c(=O)c2cc1OC`, the call was inactive.

As to `O=C(c1cc2c(s1)-c1ccccc1OC2)N1CCc2ccccc2C1`, the compound was classed as inactive.

Consider `CNC[C@@H](CC1CCCCC1)NC[C@H](CC(C)C)NCCc1cccc(C(F)(F)F)c1`, for which the result was inactive.

In the case of `CS(=O)(=O)N1CC(C(=O)NC2CC2)Oc2ccc(Cl)cc21` (configuration not stated), the result was inactive.

On to `CCCSc1nc2cc(OC)c(OC)cc2c(=N)n1CCCN1CCOCC1`, for which the outcome was inactive.

`CC(C)(C)NC(=O)c1ccc2c3c(cccc13)CC2`: the compound was classed as inactive.

Turning to `O=C(CSc1nnnn1C1CCCCC1)N1CCCC1`, the compound was called inactive.

Turning to `COCCn1nnnc1C(c1cccc(OC)c1OC)N1CCN(C2CCCCC2)CC1` (configuration not stated), the outcome was inactive.

On to `CC(C)OC(=O)c1cccc(C(=O)Oc2ccc(Br)cc2)n1`, for which the outcome was inactive.

With `CCOc1ccc(Cl)cc1/C=N/O`, the outcome was inactive.

As for `O/N=C/C1=C(Cl)c2ccccc2CC1`, the compound was called inactive.

As to `CCOC(=O)Cn1c(=O)oc2cc(S(=O)(=O)NCC3CCCO3)ccc21` (configuration not stated), the compound was called inactive.

For the compound `CCOC(=O)C(NC(C)=O)(OCc1ccc(F)cc1)C(F)(F)F` (configuration not stated), the compound was called inactive.

Take `Cc1nn(Cc2ccccc2Cl)c2sc(C(=O)Nc3ccccc3N3CCOCC3)cc12`: the compound was classed as inactive.

On to `O=C1SC(c2ccccc2)=C/C1=C\N1CCCCC1`, for which the call was inactive.

Take `CC(C)C(NS(=O)(=O)c1cccc2nsnc12)C(=O)N1CCn2c1nc1ccccc12` (configuration not stated): the compound was called inactive.

As to `Nc1[nH]c(=O)ncc1F`, the compound was called inactive.

For the compound `O=C1c2cccnc2C(=O)N1c1ccccc1-c1ccccc1`, the compound was classed as inactive.

As to `Cc1ccc(-n2c(=O)c3sccc3n(CC(=O)NC3CCCCC3)c2=O)cc1`, the call was inactive.

In the case of `Cc1ccc2c(c1)c1c(n2CC(O)CN2CCC(C)CC2)CCCC1` (configuration not stated), the result was inactive.

With `COCCNC(=O)c1cccc(OC2CCN(Cc3ccccc3C)CC2)c1`, the call was inactive.

As to `C[N+]1(C)C2CCC1CC(OC(=O)c1ccccc1)C2` (configuration not stated), the outcome was inactive.

Take `CCN(CC)C(=O)C1CCN(Cc2ccc(Br)cc2)CC1`: the call was inactive.

As for `N=c1c(C(=O)NCC2CCCO2)cc2c(=O)n3ccccc3nc2n1Cc1ccc(Cl)cc1` (configuration not stated), the outcome was inactive.

In the case of `CCOc1ccc(NC(=O)CN(C)S(=O)(=O)c2cccs2)cc1`, the outcome was inactive.

As for `Cc1ncc(CC(=O)n2cc(C(=O)c3cc(F)ccc3O)cn2)s1`, the compound was classed as inactive.

For the compound `CN(C)C(=O)CC12CC3CC(C1)CC(CC(=O)N(C)C)(C3)C2`, the compound was classed as inactive.

As to `Nc1cc2c3c(cccc3c1)C(=O)N(CCN1CCCC1)C2=O`, the call was inactive.

As to `CC[C@H](C)[C@@H](CN[C@H](C)CNC)NCCC(c1ccccc1)c1ccccc1`, the outcome was inactive.

As for `O=C(Cn1c(=O)oc2ccccc21)N1CCN(c2ccc(N3CCOCC3)nn2)CC1`, the call was inactive.

For `CCn1c(O)c(N=NC(=O)CNC(=O)/C=C/c2ccco2)c2ccccc21`, the call was inactive.

Consider `Cc1c(CCN)ccc2c1[nH]c1ccccc12`, for which the compound was called inactive.

In the case of `O=C(N/N=C/c1c(Cl)nc2ccccn2c1=O)c1cccnc1`, the compound was classed as inactive.

Turning to `Cc1c(C=O)c2ccccn2c1C(=O)c1ccccc1`, the outcome was inactive.

With `Oc1ccc(-c2nc3ncccn3c2Nc2ccc3c(c2)OCCO3)cc1`, the compound was classed as inactive.

Turning to `CC(C)CC(c1nnnn1Cc1ccco1)N1CCN(c2cccc(Cl)c2)CC1` (configuration not stated), the call was inactive.

On to `COc1cccc(C2=NO[C@@H]3C(=O)N(Cc4ccccc4)C(=O)[C@H]23)c1OC`, for which the compound was classed as inactive.

Take `CCOC(=O)/C=C1/N(C)c2ccccc2C1(C)C`: the call was inactive.

Take `Cc1cc(N/N=C/c2ccc(F)cc2)nc(NCc2ccccc2)n1`: the outcome was inactive.

On to `Cc1ccc(N/N=C/c2ccncc2)cc1`, for which the result was inactive.

For the compound `CC(Oc1ccc(/C=N/NC(=O)Cc2cccc3ccccc23)cc1)C(=O)O` (configuration not stated), the outcome was inactive.

For the compound `COc1ccc(/C=N/Nc2cc(C)nc3ccccc23)cc1`, the outcome was inactive.

Regarding `COc1ccc(/C=N/NC2=NCCCCC2)c(OC)c1`, the compound was called inactive.

Regarding `CCOC(=O)c1c(C)sc2c1N(C(C)=O)c1cc(Cl)ccc1S2`, the compound was called inactive.

For `CCCC1(c2ccccc2)NC(=O)N(CC(=O)Nc2ccccc2C(F)(F)F)C1=O` (configuration not stated), the result was inactive.

Regarding `O=C1C2C3C=CC(CC3)C2C(=O)N1/N=C/c1ccc(O)cc1` (configuration not stated), the call was inactive.

In the case of `COc1ccc(CNc2nc3ccccc3n2C)c(O)c1`, the compound was called inactive.

For `CCN(CC)CCn1c(NCc2cc(OC)ccc2OC)nc2ccccc21`, the call was inactive.

Take `CCN(CC)S(=O)(=O)c1ccc(/C(O)=C(\C#N)c2nc3ccccc3n2C)cc1`: the compound was called inactive.

For the compound `Cn1c(-c2ccc(CN3CCCCC3)o2)nc2ccccc21`, the result was inactive.

`CC1(C)N=C(N)NC(Nc2cccc(Br)c2)=N1`: the compound was called inactive.

`Cc1cccc(NS(=O)(=O)c2ccc3c(c2)OCCO3)c1`: the result was inactive.

As for `CCN(CC)CC#CC(C)OCOCC#CCOC` (configuration not stated), the result was inactive.

As to `CNc1ccc(SC#N)cc1`, the compound was classed as inactive.

For `O=C(CCn1cccc1)Nc1ccc(OC(F)(F)F)cc1`, the result was inactive.

With `NC1=NC2(CCCCC2)n2c(nc3ccccc32)N1`, the outcome was inactive.

As for `COc1ccc(NC2=Nc3ccccc3CC2)cc1`, the outcome was inactive.

In the case of `Cc1ccc(C(=O)NCC(=O)NCCc2ccc(S(N)(=O)=O)cc2)s1`, the outcome was inactive.

With `CCN1C(=O)N/C(=C/c2cc(C)n(Cc3ccccc3)c2C)C1=O`, the result was inactive.

With `N=c1ccccn1CC(O)COc1ccccc1` (configuration not stated), the compound was called inactive.

Regarding `Cc1c(Cl)cccc1NC(=O)C1CCN(S(C)(=O)=O)CC1`, the compound was called inactive.

`Cc1ccc(N(C(=O)c2sc(C)nc2C)C(C(=O)NCc2ccco2)c2ccccc2)cc1` (configuration not stated): the compound was called inactive.

As to `Fc1cccc(Cl)c1CSc1ccc(-c2ccco2)nn1`, the compound was called inactive.

Regarding `Cc1cccc(OCC(=O)Nc2nonc2NC(=O)COc2cccc(C)c2)c1`, the outcome was inactive.

Consider `COc1ccccc1NC(=O)Cn1c(=O)n(CCc2c[nH]c3ccccc23)c(=O)c2cccnc21`, for which the compound was classed as inactive.

With `CC(=O)Nc1ccc(NC(=O)CSc2ccc(-c3ccco3)nn2)cc1`, the call was inactive.

Take `Cc1ccc(C)c(NC(=O)CSc2nnc([C@@H](N)Cc3c[nH]c4ccccc34)o2)c1`: the result was inactive.

As for `CC(C)CC(=O)N1CCN(C(=O)CCC2CCCC2)CC1`, the compound was called inactive.

As for `CC(C)c1ccc(C2C(C#N)=C(N)Oc3c2oc(CO)cc3=O)cc1` (configuration not stated), the compound was classed as inactive.

As for `CNS(=O)(=O)c1cc(OC)ccc1OC`, the compound was classed as inactive.

`C#CC[N+]1(CC#Cc2ccc(C#CC[N+]3(CC#C)CCOCC3)cc2)CCOCC1`: the outcome was inactive.

With `Nc1c(-c2ccccc2)sc2ccc3ccccc3[n+]12`, the compound was called inactive.

As for `CCc1ccc(Nc2n[n+](-c3ccccc3)c(-c3c(Cl)cccc3Cl)s2)cc1`, the result was inactive.

With `COC(=O)CC1C(=O)NCCN1C(=O)CSc1nc2ccc([N+](=O)[O-])cc2s1` (configuration not stated), the call was inactive.

In the case of `C(=N\Nc1nc2ccccc2[nH]1)/c1ccc2ncccc2c1`, the call was inactive.

On to `O=C(O)COc1ccc(/C=C/c2nc3ccc([N+](=O)[O-])cc3s2)cc1`, for which the call was inactive.

With `O=C(N/N=C/c1cccnc1)c1ccc([N+](=O)[O-])cc1Cl`, the call was inactive.

`Cc1cccc(NC(=O)c2ccccc2Br)n1`: the call was inactive.

For the compound `Cc1cc(=O)n2nc(N3CCCC(C(=O)NC4CCCCC4C)C3)sc2n1` (configuration not stated), the outcome was inactive.

Take `COC(=O)c1ccc(Cn2cnc3ccccc3c2=O)cc1`: the compound was called inactive.

In the case of `N#CCCn1c2ccccc2c2nc3ccccc3nc21`, the compound was classed as inactive.

Take `O=S(=O)(Nc1c(S(=O)(=O)c2ccccc2)c2nc3ccccc3nc2n1C1CCCCC1)c1ccccc1`: the compound was called inactive.

Regarding `CCOC(=O)CSc1nc(-c2ccccc2)nc2ccccc12`, the outcome was inactive.

For the compound `CCCCn1c(NCc2ccccc2NS(=O)(=O)c2ccc(C)cc2)nc2ccccc21`, the compound was classed as inactive.

Consider `CCCCn1c(NS(=O)(=O)c2ccc(C)cc2)c(S(=O)(=O)c2ccccc2)c2nc3ccccc3nc21`, for which the compound was called inactive.

Consider `Cc1cccc(S(=O)(=O)c2c(N)n(/N=C/c3ccccc3)c3nc4ccccc4nc23)c1`, for which the compound was called inactive.

(Values after PubChem BioAssay AID1985 (Southern Research Specialized Biocontainment Screening …, 2009).)
